This passage reports Inhibition results from ChEMBL document CHEMBL4513149, “CO-ADD screening of MMV (CH) - MMV compounds” (2021).

Each structure is given as a SMILES string. Entries with a potency or affinity are not part of this list.

One may read the Inhibition as the relative decrease from the control value, in per cent.

In one test the test system is Klebsiella pneumoniae. Conditions: Concentration 20 uM; ASSAY_TEST Inhibition of Bacterial Growth; detection method Absorption (OD600); MEDIA CAMHB; plate type 384well; NBS; CORNING #3640; time 18 hr.
The test system of another test is Candida albicans. The note with it: 20 µM.
For the next test, the system named is Cryptococcus neoformans. Conditions: Concentration 20 uM; ASSAY_TEST Inhibition of Fungal Growth; detection method Resazurin; Absorption (OD600-OD570); plate type 384well; NBS; CORNING #3640.

`CCCCS(=O)(=O)Nc1ccc2cnn(C)c2c1`: the Inhibition with Klebsiella pneumoniae is 10.18%; with Candida albicans it was 2.57%; with Cryptococcus neoformans, -4.93%.

As to `OCc1ccc(-c2cncc(Nc3cccc(Cl)c3)c2)cc1`, the Inhibition was 12.75% in the test on Klebsiella pneumoniae, 4.13% with Candida albicans and -14.16% in the test with Cryptococcus neoformans.

In the case of `COCC(C)NC(=O)CSc1ncnc2sc(-c3ccccc3)cc12` (centres undefined), the Inhibition was 18.05% in the test on Klebsiella pneumoniae, 9.04% in the test on Candida albicans and 0.58% with Cryptococcus neoformans.

`CN1CCN(c2nccc3nc(-c4ccc(F)c(F)c4)[nH]c23)CC1`: the values for the Inhibition with Klebsiella pneumoniae, in the test with Candida albicans and in the test with Cryptococcus neoformans were 17.85%, 1.66% and -6.31%, respectively.

Regarding `O=C(Nc1nc(-c2ccccn2)cs1)C1CC1c1ccccc1F` (centres undefined), the Inhibition in the test on Klebsiella pneumoniae is 21.19%; in the test on Candida albicans, 5.33%; in the test with Cryptococcus neoformans it was -9.59%.

On to `FC(F)(F)c1cc(NCCc2ccccc2)nc(-c2ccccn2)n1`, for which the Inhibition with Klebsiella pneumoniae was -3.94%; in the test with Candida albicans, 1.73%; with Cryptococcus neoformans it was -6.05%.

On to `CCc1cc(=O)n(C)c(SC(C)C(=O)Nc2ccc(F)cc2)n1` (centres undefined), for which the Inhibition with Klebsiella pneumoniae is 3.6%; with Candida albicans, 0.76%; with Cryptococcus neoformans, -9.3%.

For `NCCC(O)C(=O)N[C@@H]1C[C@H](N)[C@@H](OC2O[C@H](CN)[C@@H](O)[C@H](O)[C@H]2O)[C@H](O)C1OC1O[C@H](CO)[C@@H](O)[C@H](N)[C@H]1O.O=S(=O)(O)O.O=S(=O)(O)O` (some centres undefined), the values for the Inhibition in the test with Klebsiella pneumoniae, in the test with Candida albicans and in the test with Cryptococcus neoformans were 11.78%, 2.46% and -2.57%, respectively.
